Screening results from PubChem.
Shiga inhibitor: blocks Shiga toxin action in Vero cells; AID 2315; inhibition, % at 38.7 µM; 290,000 tested, 9.2% active; Vero cells, Shiga toxin protein synthesis inhibition reporter; in the data active = inhibition mostly above about 28%, no sharp cut-off; inactive = mostly below about 43%; also: 0% is about no effect
CHX counter: counter-screen hit for Shiga toxin inhibitors, cycloheximide | cell reporter, cycloheximide protein synthesis inhibition counterscreen | max response, % | 300,000 tested, 12% active; in the data active = max response mostly above about 13%, no sharp cut-off; inactive = mostly below about 14%; also: read at 38.3 µM for the half of the compounds with a filed dose; 0% is about no effect
Pf growth 96h: P. falciparum growth inhibition at 96 hour, primary screen for plastid delayed-death inhibitors; P. falciparum luciferase reporter growth, 96 h; Potency, µM (series often up to 28.7 µM), for the others: top-dose activity change, negative = inhibition, actives largely listed as inhibitors; 320,000 tested, 6.9% active; AID 504834; also: potency is read from the fitted curve at half-maximal effect; % is scaled to controls: 0 for no effect and ±100 for the full control effect
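Readout is luminescence from an integrated firefly luciferase in P. falciparum. Red cells, 2% hematocrit and 0.05% parasitemia final, were cultured with compound through two parasite generations (96 hours) at 37 C, 5% CO2.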
SARS PLP yeast: SARS-CoV PLP inhibition in yeast; Potency, µM (series often up to 32.9 µM), inactives show at the top dose activity, positive = growth rescue, usual class: activators; AID 485353; S. cerevisiae expressing SARS-CoV PLpro, growth rescue; 330,000 tested, 0.19% active; calls by dose curve; also: potency is read from the fitted curve at half-maximal effect; 0% is about no effect; nearly all actives have a fitted effect of over 55% in size
Pf growth 48h: P. falciparum growth inhibition at 48 hours (one generation). P. falciparum luciferase growth in erythrocytes, 48 h. Potency, µM (series often up to 28.7 µM), for inactives: at the highest dose activity change, negative = inhibition, most hits filed as inhibitors. 310,000 tested, 5.9% active. AID 504832; also: potency is read from the fitted curve at half-maximal effect; % is scaled to controls: 0 for no effect and ±100 for the full control effect
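Cell-based growth assay: transgenic P. falciparum expressing firefly luciferase, cultured in red cells within RPMI 1640 containing 0.5% w/v Albumax, 24 mM bicarbonate and gentamycin. A drop in luciferase activity indicates inhibition.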
NS1 inh: blocks influenza NS1 protein function; AID 2326; 270,000 tested, 0.4% active; Potency, µM (top dose mostly 46.1 µM), without a hit: at the top dose activity, positive = more growth; calls by dose curve; also: potency is read from the fitted curve at half-maximal effect; actives are rising curves; nearly all actives have a fitted effect of over 50% in size
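Compounds were scored for reversing the slow growth caused by influenza A NS1 in S. cerevisiae, measured by optical density at 600 nm. Assay medium contained 2% galactose at pH 6.0; NS1-free yeast of the same strain were the positive control.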
An asterisk follows results filed as active; u = inconclusive; x = no result given; [ ] = remark or other dose. The list is not random: actives were taken first. Their share in the collection is about 21%. Unless noted, calls follow the shape of the dose curve; as a rule, active = well fitted inhibition curve with a large enough effect; inconclusive = small, poorly fitted or top-dose-only effect, or another doubt; inactive = no such curve, though single readings can be large or run the other way.

SMILES	Shiga inhibitor	CHX counter	Pf growth 96h	SARS PLP yeast	Pf growth 48h	NS1 inh
CC(C)C(=O)Nc1ccc(-c2nnc(-c3ccccc3)o2)cc1	119*	72*	224%	0%	181%	-7%
Cc1cccc(C(=O)N/N=C/c2ccc(OCC(=O)N3CCCCC3)cc2)c1	23	4	-13%	2%	u	-9%
O=C(Nc1ccccc1)Nc1ccc(F)cc1F	96*	40*	-1%	-1%	84%	-7%
C/C(=N\NC(=O)C(N)=O)c1ccc(O)cc1O	21	16*	-9%	11%	-27%	x
COc1ccc2nc(NNC(=O)C3COc4ccccc4O3)sc2c1 (centres undefined)	55*	13*	-3%	-15%	2%	-8%
Cc1ccc(C(=O)N2CCCC(Nc3ccc(F)c(F)c3)C2)cn1 (centres undefined)	-7	1	12µM*	0%	-1%	6%
CCNC(=O)Cc1ccc(S(=O)(=O)N2CCOCC2)s1	x	x	-61%	0%	u	x
COc1ccc(NC(=S)NC(NC(=O)/C=C/c2ccccc2)C(Cl)(Cl)Cl)cc1 (centres undefined)	-10	-3	2.3µM*	-6%	u	5%
COc1cccc(C2c3[nH]c4ccccc4c3C[C@H]3C(=O)N(c4ccccc4C(=O)N4CCC[C@H]4C(=O)O)C(=O)N23)c1 (some centres undefined)	-6	0	u	4%	u	u
CCc1ccc(C(=O)/C=C/c2cnn(C)c2C)s1	34*	23*	475%	-25%	245%	-15%
COc1ccc(C(=O)C[n+]2cccc3cc(C)ccc32)cc1	7	-1	u	5%	15µM*	4%
Cc1cccc(NCc2cc(Cl)cc(Cl)c2O)n1	25	8	-1%	-64%	10µM*	-24%
CCOc1ccc(-c2csc(NC(=O)CSCC(=O)O)n2)c2ccccc12	-5	6	10%	-4%	17%	x
CC(C)CCN1C(=O)c2ccc(C(=O)OCC(=O)N(CC(C)C)C3CCS(=O)(=O)C3)cc2C1=O (centres undefined)	x	x	x	0%	x	x
COc1ccc2[nH]c(=O)c(CN(c3ccc(C)c(C)c3)S(C)(=O)=O)cc2c1	-8	-3	6.6µM*	2%	-21%	x
COc1ccccc1/C=C/c1ccc2cccc(O)c2n1	82*	40*	35%	-1%	-11%	-64%
Cc1ccc2cc(CN(Cc3ccco3)C(=O)NC3CCCCC3)c(=O)[nH]c2c1C	4	-1	-14%	-14%	12µM*	0%
O=C(NCCO)C1COc2ccccc2O1 (centres undefined)	-5	-3	-16%	-1%	10%	x
COc1ccc(C(=O)Nc2ccc(C3CC3(Cl)Cl)cc2)cc1 (centres undefined)	32	21*	44%[1.15 µM]	-1%	175%	-5%
CCOC(=O)c1c(NC(=O)Cn2nc(C(=O)O)c3ccccc3c2=O)sc(CC)c1C	-27	-4	28%	-9%	0%	-10%
CC(C)Cc1nn2c(=O)cc(CSCC(=O)Nc3ccccc3F)nc2s1	12	-3	-19%	-5%	9%	-1%
COc1ccccc1-c1c(C)oc2c(CN3CCN(C)CC3)c(O)ccc2c1=O	-3	-2	-17%	13%	-18%	3%
COc1cccc(OCc2cc(C(=O)NCCc3cccc(C)n3)no2)c1	9	11	u	-2%	2%	-15%
COc1ccc(Cl)cc1NC(=O)CN(C)CC(=O)Nc1c(C)n(C)n(-c2ccccc2)c1=O	x	x	0%	-10%	-17%	x
O=C(NCc1ccncc1)C1CCN(S(=O)(=O)c2ccc(Cl)c(C(F)(F)F)c2)CC1	x	x	-7%	4%	u	x
SMILES	Shiga inhibitor	CHX counter	Pf growth 96h	SARS PLP yeast	Pf growth 48h	NS1 inh
CC(Cc1c[nH]c2ccccc12)C(=O)N1CCN(c2ccccc2F)CC1 (centres undefined)	-14	-4	23%	0%	1%[0.00184 µM]	-14%
Cc1ccc(Oc2ccc(NC(=O)Cn3ccsc3=N)cc2)cc1	-12	-3	x	-7%	10µM*	-2%
Cc1nc2ncccn2c1-c1csc(Nc2ccccc2)n1	22	13	6%	9%	3.3µM*	-26%
CN(C(=S)NC(=O)c1ccccc1Br)C1CCCCC1	25	4	4.7µM*	3%	-12%	-10%
CC(C)n1c(-c2ccccc2)nc(=S)c2c1CCCC2	-10	-3	u	9%	-16%	7%
CC(C)CC(CSc1ccc(Br)cc1)N1CCN(CC(C)C)CCC1=O (centres undefined)	108*	80*	x	x	x	x
O=C(Nc1cccnc1)c1ccc(Br)s1	105*	31*	32%	-6%	49%	-33%
